Experimental data published in article PMC9426499.

molecular target: ParRC(pCW3) (Clostridium perfringens plasmid pCW3, UniProt Q1PLJ8 1-87); assay: SPR; high values mean tight binding; settings: protein: recombinant; tags: C-terminal His6; chain copies: 4; label: 3' 20-nt overhang of comp strand annealed to immobilized 5'-biotin ReDCaT linker; dsDNA, one strand shown

Point of comparison: AATTAAAAACATCACAATTTTACGTAATGA, binding signal 256 RU. Against it:
- AATTTTACATAATAGAAAGGATTGATAAAA — lower, 3.1 RU
- ACAATTTTACGTAATTTAGATTTTGCAAGT — lower, 48.4 RU
- AAAAAACATCACAATTTTACATAATAGAAA — higher, 311 RU
- AATATAAAAACATAAACATCACAATTTTAC — lower, 155 RU
- CATAAACATCACAATTTTACGTAATTTAGA — higher, 348 RU
- TTTTGCAAGTAAAAAACATCACAATTTTAC — lower, 217 RU
- AAAATGAAAAAAACATCACAATTTTACGGA — lower, 250 RU
- ATTTTACGGAAAATGCTTGATTTAGATTGA — lower, 9.2 RU
- GTAATTTAGATTTTGCAAGTAAAAAACATC — lower, 42.6 RU
- ACAATTTTACATAATAGAAAGGATTGATAA — lower, 4.3 RU
- AAACATCACAATTTTACGGAAAATGCTTGA — higher, 282 RU
- ATCACAATTTTACGTAATGACAGTTTGTTG — lower, 54.7 RU
